Source: PubChem BioAssay (NCATS)
“And” between values parts separate entries of the source, which are not always exact repeats. Equal entries are not always repeated. Records with an inconclusive call do not appear. The source made the active and inactive calls. Calls come from the whole dose curve.

experiment: Primary qHTS to identify inhibitors of SARS-CoV-2 cell entry (AID 1645846); settings: SARS-CoV-2 pseudovirus cell entry assay, luminescence; activity change, negative = inhibition: at 57.1 µM (top of the series) unless noted; series mostly up to 57.1 µM; note: nearly all actives have a fitted effect of over 45% in size
Excerpt: Assay Provider: Wei Zheng, Ph.D.
National Center for Advancing Translational Sciences, National Institute of Health, Rockville, MD.
SARS-CoV-2 spike protein, within the viral envelope, mediates viral attachment and infection of host cells. The SARS-CoV-2 spike protein specifically binds to the host receptor ACE2 (Angiotensin-converting enzyme 2). This interaction promotes endocytosis of the viral particle, additional events lead to viral-host cell membrane fusion and release of the viral contents, allowing viral replication.
While SARS-CoV-2 requires BSL-3 facilities for live virus work, pseudotyped partices (PP) that incorporate SARS-CoV-2 spike proteins without replication elements could facilitate studies on viral entry mechanisms in a BSL-2 setting. This PP cell entry assay could also enable screening of small molecule compound libraries in BSL-2 setting to identify inhibitors of SARS-CoV-2 cell entry.
PROTOCOL TABLE (format as described by Inglese J, Shamu CE and Guy RK. 2007)
SEQUENCE No. (e.g., 1, 2, 3, etc.); […] (e.g., Cells, Incubation, Reagent, etc.); VALUE and DESCRIPTION.
1. Cells. Seed 1500 HEK293-ACE2 cells (Expi293F with stable expression of human ACE2) in 2 uL/well media (DMEM, 10% FBS, 1x L-glutamine, 1x Pen/Strep, 1 ug/ml puromycin) in white 1536-well assay plates (Greiner #782073).
2. Incubation. Incubate at 37C with 5% CO2 overnight (~16 h).
3. Compounds. Dispense 23 nL/well compounds in DMSO via pin transfer.
4. Incubation. Incubate for 1 hr at 37C 5% CO2.
5. Reagent. Dispense 2 uL/well of SARS-CoV-2-S pseudotyped particles. [a] PPs are produced with murine leukemia virus pseudotyping. [b] SARS-CoV-2-S is Wuhan-Hu-1 sequence (BEI #NR-52420) with C-terminal 19 amino acid truncation.
6. Centrifuge. […]
7. Incubation. Incubate at for 48 hr at 37C 5% CO2
8. Centrifuge. Remove supernatant with gentle centrifugation using a Blue Washer (BlueCat Bio).
9. Reagent. Dispense 4 uL/well of Bright-Glo Luciferase detection reagent (Promega #E2620).
10. Incubation. Incubate for 5 min at room temperature.
11. Detection. Read luminescence signal (Viewlux plate reader, PerkinElmer). Data was normalized with wells containing SARS-CoV-2-S PP as 100%, and wells containing bald PP (no fusion protein) as 0%.
Potency is the fitted concentration of half-maximal effect.

Row | Compound | activity change, negative = inhibition | outcome | Potency
1 | COC(=O)[C@H](CCCN=C(N)N)NS(=O)(=O)c1ccc(C)cc1 | -0.183% | – | –
2 | CNC(=O)CN1CCC(Oc2cc3c(Nc4cccc(Cl)c4F)ncnc3cc2OC)CC1 | -16.1% | – | –
3 | CC(C(=O)O)c1ccc(C(=O)c2cccs2)cc1 (stereo not given) | – | inactive | –
4 | c1ccc2c(Oc3nc(Nc4ccc(N5CCOCC5)cc4)c4ncn(C5CCCCC5)c4n3)cccc2c1 | -17.3% | – | –
5 | O=c1cc(-c2ccccc2)oc2cc(O)c(O)c(O)c12 | – | inactive | –
6 | CS(=O)(=O)c1ccc(Oc2cc(F)cc(C#N)c2)c2c1[C@H](O)C(F)(F)C2 | – | inactive | –
7 | CC1(C)Cc2c(sc(NC(=S)NC(=O)c3ccccc3)c2C(=O)O)CO1 | – | inactive | –
8 | C=CC(=O)Nc1ccc2ncnc(Nc3ccc(OCc4cccc(F)c4)c(Cl)c3)c2c1 | – | inactive | –
9 | C/C(=C\c1csc(C)n1)[C@@H]1C[C@@H]2O[C@@H]2CCC[C@H](C)[C@H](O)[C@@H](C)C(=O)C(C)(C)[C@@H](O)CC(=O)O1 | -70% | – | –
10 | CCCCCCCCCCCCCCCCCCCCCCO | -17.8% [at 27.1 µM] | inactive [at 0.702 µM] | –
11 | CN(C)CCN1C(=O)c2cccc3cc(N)cc(c23)C1=O | – | – | 7.08 µM (active)
12 | C[C@H](CCC(=O)O)[C@H]1CC[C@H]2[C@H]3[C@@H](CC[C@]12C)[C@@]1(C)CC[C@@H](O)C[C@H]1C[C@@H]3O | 0.336% | – | –
13 | O=S(=O)(O)CCSSCCS(=O)(=O)O | – | inactive | –
14 | Nc1cccc(-c2cc3c(Oc4cccc(O)c4)ncnc3[nH]2)c1 | -8.51% | – | –
15 | CCCc1nc(C(C)(C)O)c(C(=O)O)n1Cc1ccc(-c2ccccc2-c2nn[nH]n2)cc1 | -8.69% and -17.9% | – | –
16 | COc1cc2ncnc(Nc3cc(Br)c(O)c(Br)c3)c2cc1OC | -28.4% | – | –
17 | c1ccc(CNc2nc(NCc3ccccc3)c3ccccc3n2)cc1 | – | – | 22.4 µM (active)
18 | CC1CNc2c(cccc2S(=O)(=O)N[C@@H](CCCN=C(N)N)C(=O)N2CC[C@@H](C)C[C@@H]2C(=O)O)C1 (stereo not given in full) | -11.7% | – | –
19 | CN[C@H](CC(C)C)C(=O)N[C@H]1C(=O)N[C@@H](CC(N)=O)C(=O)N[C@H]2C(=O)N[C@H]3C(=O)N[C@H](C(=O)N[C@H](C(=O)O)c4cc(O)cc(O)c4-c4cc3ccc4O)[C@H](O)c3ccc(c(Cl)c3)Oc3cc2cc(c3O[C@@H]2O[C@H](CO)[C@@H](O)[C@H](O)[C@H]2O[C@H]2C[C@](C)(N)[C@H](O)[C@H](C)O2)Oc2ccc(cc2Cl)[C@H]1O | -14.9% [at 27.1 µM] and -31.1% [at 27.1 µM] | – | –
20 | CCS(=O)(=O)Nc1ccc2[nH]c(O)c(C(=Nc3ccc(CN4CCCCC4)cc3)c3ccccc3)c2c1 | – | – | 2.82 µM (active)

Row | Compound | activity change, negative = inhibition | outcome | Potency
21 | COc1cccc(Nc2c(C(N)=O)cnc3c(C)cc(S(=O)(=O)c4cccc(C(=O)N(C)C)c4)cc23)c1 | – | inactive | –
22 | COc1cc(C(=O)NC2CCN(C)CC2)ccc1Nc1ncc2c(n1)N(C1CCCC1)CCC(=O)N2C(C)C | – | – | 31.6 µM (active)
23 | O=C(c1ccc(C(=O)N2CCC(N3CCCC3)CC2)c(Nc2ccccc2)c1)N1CCC(N2CCCC2)CC1 | -24.6% | – | –
24 | CCCCCCCCCCCCCCCC(=O)OC[C@@H](NC(=O)C(Cl)Cl)[C@H](O)c1ccc([N+](=O)[O-])cc1 | – | inactive | –
25 | c1coc(CNc2ncnc3nc[nH]c23)c1 | 0.628% | – | –
26 | Cc1cc(Cl)ccc1OCCCC(=O)NO | -10.4% | – | –
27 | CCOC(=O)N1CCN(/[N+]([O-])=N/Oc2ccc([N+](=O)[O-])cc2[N+](=O)[O-])CC1 | -5.73% | – | –
28 | O=[N+]([O-])c1cn2c(n1)OC[C@@H](OCc1ccc(OC(F)(F)F)cc1)C2 | -9.12% | – | –
29 | CN1C(=O)C[C@H](C(=O)N[C@@H](Cc2cnc[nH]2)C(=O)N2CCC[C@@H]2C(N)=O)NC1=O | – | inactive; activator | –
30 | COc1ccc(CCC(=O)Nc2nc3ccc(Cl)cc3s2)cc1OC | – | inactive | –
31 | CNC(=O)c1ccc(N2C(=S)N(c3cnc(C#N)c(C(F)(F)F)c3)C(=O)C23CCC3)cc1F | -16.7% | – | –
32 | O=C1CCCC(=O)C1C(=O)c1ccc(C(F)(F)F)cc1[N+](=O)[O-] | – | inactive | –
33 | CO/N=C(\C(=O)N[C@@H]1C(=O)N2C(C(=O)O)=C(COC(C)=O)CS[C@H]12)c1csc(N)n1 | – | inactive | –
34 | CCCn1c(=O)c2[nH]c(-c3cnn(Cc4cccc(C(F)(F)F)c4)c3)nc2n(CC)c1=O | -10.8% | – | –
35 | COc1cc(F)c(C(C)C)cc1-c1ccc(C(F)(F)F)cc1CN1C(=O)O[C@H](c2cc(C(F)(F)F)cc(C(F)(F)F)c2)[C@@H]1C | -5.3% | – | –
36 | O=C(Nc1ccccc1Br)N[C@@H]1CCN(c2ccc(C(F)(F)F)cn2)C1 | -27.3% | – | –
37 | COC(=O)N(C)c1c(N)nc(-c2nn(Cc3ccccc3F)c3ncccc23)nc1N | – | – | inactive
38 | C[C@H](Nc1ncnc2nc[nH]c12)c1nc2ccc(F)cc2c(=O)n1-c1ccccc1 | -57.8% | – | –
39 | O=C(O)CCCc1c[nH]c2ccccc12 | 0.874% | – | –
